Compound activity as filed in PubChem.
This is a sample that favours compounds with a hit; in the whole collection about 1% have one here.
RXFP1 antag – blocks the human relaxin receptor RXFP1; Q9HBX9; actives 0.59% (n = 350,000); HEK293-RXFP1, relaxin-stimulated cAMP HTRF, 30 min; stronger effect = lower value; activity change, negative = inhibition, % at 57.5 µM;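 active = activity change of -60% or lower, but not beyond a set lower limit; inconclusive = change between -60% and -40%, or beyond the set limit; inactive = change above -40%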; note: % is set by controls: 0 for no effect and ±100 for the full control effect
Target sequence (Q9HBX9 whole entry, looked up): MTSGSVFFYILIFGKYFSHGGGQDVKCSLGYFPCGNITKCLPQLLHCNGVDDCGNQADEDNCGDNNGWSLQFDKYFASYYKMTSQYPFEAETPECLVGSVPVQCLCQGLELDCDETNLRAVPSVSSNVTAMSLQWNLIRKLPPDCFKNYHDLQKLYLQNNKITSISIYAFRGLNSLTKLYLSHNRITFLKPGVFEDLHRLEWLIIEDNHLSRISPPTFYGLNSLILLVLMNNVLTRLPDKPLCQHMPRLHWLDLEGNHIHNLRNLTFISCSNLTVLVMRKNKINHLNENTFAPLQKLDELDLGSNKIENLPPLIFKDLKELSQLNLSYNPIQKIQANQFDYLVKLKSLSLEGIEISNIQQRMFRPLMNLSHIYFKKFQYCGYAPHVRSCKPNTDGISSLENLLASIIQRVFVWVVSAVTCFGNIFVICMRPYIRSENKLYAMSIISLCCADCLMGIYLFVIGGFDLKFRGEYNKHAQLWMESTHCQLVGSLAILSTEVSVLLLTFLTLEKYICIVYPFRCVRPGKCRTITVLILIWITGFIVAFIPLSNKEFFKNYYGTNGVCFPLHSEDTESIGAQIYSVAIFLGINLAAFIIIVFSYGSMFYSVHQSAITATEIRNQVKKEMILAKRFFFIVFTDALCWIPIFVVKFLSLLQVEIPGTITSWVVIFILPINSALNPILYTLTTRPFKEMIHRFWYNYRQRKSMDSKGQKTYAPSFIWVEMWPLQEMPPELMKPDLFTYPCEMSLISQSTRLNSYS
RXFP1 ag – RXFP1 (human) receptor agonism; HEK293T-RXFP1 cAMP TR-FRET, 30 min; response scale: percent of porcine relaxin response, buffer zero; Potency, µM (titrated, usually from 57.5 µM), for the others: top-dose activation, hits mostly activators; actives 0.3% (n = 370,000); AID 2676; active = well fitted activation curve with a large enough effect; inconclusive = small, poorly fitted or top-dose-only effect; note: potency is the fitted concentration of half-maximal effect; % is set by controls: 0 for no effect and ±100 for the full control effect; nearly all actives have a fitted effect of over 60% in size
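HEK293 cells stably expressing RXFP1, treated 30 min at 37C with compounds plus PDE4 inhibitor Ro 20174; cAMP measured by HTRF TR-FRET. Normalized to buffer and 29 nM porcine relaxin; EC50 by Hill fit.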
gsp ag – activates gsp, the McCune-Albright syndrome mutation. gsp mutant cells, cAMP HTRF, 30 min. Potency, µM (series often up to 76.9 µM), for the others: at the top dose activation (cAMP increase), actives largely listed as activators. actives 0.13% (n = 340,000); active = well fitted activation curve with a large enough effect; inconclusive = small, poorly fitted or top-dose-only effect, or another doubt; inactive = no such curve, though single readings can be large or run the other way; cell line not stated here;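 note: phosphodiesterase inhibitor Ro 20-1724 added with compounds to block cAMP breakdown; potency is the fitted concentration of half-maximal effect; nearly all actives have a fitted effect of over 60% in size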
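Cells in DMEM/10% FBS with G418 were pretreated with compounds in DMSO plus […] (300 uM stock) for 30 min at 37C. cAMP was measured by HTRF (cAMP-d2 plus anti-cAMP antibody-K) after 30 min at room temperature.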
gsp antag – antagonizes gsp, the McCune-Albright syndrome mutation | gsp-mutant cells, cAMP HTRF, 30 min | Potency, µM (highest dose often 76.9 µM), for inactives: at the top dose activity change, negative = inhibition, hits mostly inhibitors | actives 0.4% (n = 340,000); calls by dose curve; cell line not stated here;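 note: intracellular cAMP measured with PDE inhibitor Ro 20-1724 present during compound exposure; potency is the fitted concentration of half-maximal effect; % is set by controls: 0 for no effect and ±100 for the full control effect; nearly all actives have a fitted effect of over 65% in size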
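G418-selected cells were plated in DMEM/10% FBS for 16-24 h at 37C, then treated with compounds plus the PDE inhibitor […] (300 uM solution added) for 30 min at 37C. Intracellular cAMP was measured by HTRF after 30 min lysis at room temperature.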
TSHR antagonist – blocks TSH signaling through the human TSH receptor | P16473 | TSHR-expressing cells, TSH-stimulated cAMP HTRF, 2 h; stronger effect = lower value | activity change, negative = inhibition, % at 11.5 µM | actives 0.2% (n = 330,000) | AID 504810;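 active = activity change below a set negative limit, meaning inhibition stronger than a set level, cut at about -70% in these data; inconclusive = activity change between two set negative limits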; note: % is set by controls: 0 for no effect and ±100 for the full control effect
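Inhibition of cAMP made by TSHR-expressing cells under TSH stimulation (4nM final, EC80; 2 h, 37 deg C) is quantified with a one-step lysis HTRF kit, anti-cAMP cryptate versus cAMP-d2.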
Active calls of the source: *; [ ] = dose if it differs, or a comment.

What do the screens show for `CCOC(=O)N1CCC(Nc2ccc(Cl)cc2N)CC1`?
RXFP1 antag: -22

What do the screens show for `CC(=O)c1cccc(OCc2cc(C(=O)N3CCC(N4CCCCC4)CC3)no2)c1`?
RXFP1 antag: -81*; RXFP1 ag: 0%; gsp ag: 15%; gsp antag: -3%; TSHR antagonist: -4

What do the screens show for `COc1ccc(CCNC(=O)C(C)n2c(=O)cc(-c3ccccc3)c3c(C)nn(C)c32)cc1OC` (stereo not drawn)?
RXFP1 antag: -17; RXFP1 ag: 0%

How did CCOC(=O)N1CCN(c2ncnc3nc[nH]c23)CC1 do in these assays?
RXFP1 ag: 7%; gsp ag: 20µM*; gsp antag: -1%; TSHR antagonist: -6

Results for COc1cc(/C=C2\SC(=S)NC2=O)ccc1OS(=O)(=O)c1ccccc1 ?
RXFP1 ag: -4%; TSHR antagonist: -74*

What do the screens show for `COc1ccc(CNC(=O)C(C)OC(=O)c2cccs2)cc1` (stereo not drawn)?
RXFP1 antag: -2; RXFP1 ag: 2%; gsp ag: 9%[15.4 µM]; gsp antag: 0%; TSHR antagonist: -101*

Results for O=C(CN1C(=O)c2ccccc2S1(=O)=O)NC(Nc1ccccc1F)C(Cl)(Cl)Cl (stereo not drawn) ?
RXFP1 antag: -105*; RXFP1 ag: 3%; gsp ag: -18%; gsp antag: -24%; TSHR antagonist: -14

Results for O=C(Cc1ccccc1)N/N=C/c1cc(Br)cc(Cl)c1O ?
RXFP1 antag: -63*; RXFP1 ag: 10%; gsp ag: 12%[15.4 µM]; gsp antag: -13%; TSHR antagonist: 7

Results for CCOc1ccc(NC(=O)Cn2c(=O)n(CCCCCC(=O)NCc3ccccc3)c(=O)c3sccc32)cc1 ?
RXFP1 antag: 1; RXFP1 ag: 27%

Results for CC(=O)N1CCCC1c1nc2ccccc2n1Cc1ccccc1F (stereo not drawn) ?
RXFP1 ag: -2%

How did COc1ccc(N2CC(NS(=O)(=O)c3cccs3)CC2=O)cc1OC (stereo not drawn) do in these assays?
RXFP1 antag: -82*; RXFP1 ag: -1%; gsp ag: 19%[15.4 µM]; gsp antag: 5%; TSHR antagonist: 10

Results for CC1=C/C(=N\OS(=O)(=O)c2ccccc2)C(C(C)C)=CC1=O ?
RXFP1 antag: inconclusive; RXFP1 ag: 0%; gsp ag: -12%; gsp antag: 17%; TSHR antagonist: -84*

What do the screens show for `Cc1ccccc1CN1CCc2nc(N3CCN(c4ccccn4)CC3)ncc2C1`?
RXFP1 antag: -20; RXFP1 ag: 14%

Results for CC(C)C(Cl)=NOC(=O)Nc1ccc(S(N)(=O)=O)cc1 ?
RXFP1 antag: -73*; gsp ag: 12%; gsp antag: 11%

Results for COc1ccc(OC)c(NC(=O)CSc2nc(O)cc(=O)n2CC(C)C)c1 ?
RXFP1 antag: -80*; gsp ag: -4%; gsp antag: -19%; TSHR antagonist: -22

Results for CCCN1CCc2c(sc(NC(=O)CCS(=O)(=O)c3ccccc3)c2C(N)=O)C1 ?
RXFP1 antag: -11; RXFP1 ag: -1%; gsp ag: inconclusive; gsp antag: -2%; TSHR antagonist: -6

What do the screens show for `O=C(Cn1c(=O)nc(-c2ccccc2)c2ccccc21)NCCCc1ccccc1`?
RXFP1 ag: 2%

What do the screens show for `Cc1ccc(OCC(O)CNC2CCCC2)c(C)c1` (stereo not drawn)?
RXFP1 antag: 7; RXFP1 ag: 0%; gsp ag: -39%; gsp antag: 12%; TSHR antagonist: -9

What do the screens show for `Clc1ccc2[nH]c3c(N4CCC5(CC4)OCCO5)ncnc3c2c1`?
RXFP1 antag: -11; RXFP1 ag: 4%; gsp ag: 9%; gsp antag: 35µM*; TSHR antagonist: -21

How did CC1CCCN(S(=O)(=O)c2ccc3c(c2)n(C)c(=O)c(=O)n3C)C1 (stereo not drawn) do in these assays?
RXFP1 antag: 8; RXFP1 ag: 6%; gsp ag: 14%; gsp antag: 50µM*; TSHR antagonist: 1

How did Cc1ccc2occ(CC(=O)N(Cc3ccc(C(C)C)cc3)C3CCS(=O)(=O)C3)c2c1 (stereo not drawn) do in these assays?
RXFP1 antag: -30; RXFP1 ag: 3%

Results for CC(CN1CCOCC1)C(Cc1ccccc1)(Cc1ccccc1)C(=O)N1CCCC1 (stereo not drawn) ?
RXFP1 antag: 8

Results for O=C(CCC1CCN(Cc2ccccc2)CC1)c1ccc2c(c1)NCCCC2 ?
RXFP1 antag: -35

What do the screens show for `O=C(OCC1(COC(=O)c2cccnc2)CCCC(COC(=O)c2cccnc2)(COC(=O)c2cccnc2)C1O)c1cccnc1`?
RXFP1 antag: -8

Results for CCOc1ccc(/C=C2\SC(=S)N(C)C2=O)cc1OC ?
RXFP1 antag: -5; RXFP1 ag: 0%; gsp ag: 8%; gsp antag: 2%; TSHR antagonist: -6

How did CCN(c1cccc(C)c1)c1ncnc2c1cnn2-c1cccc(Cl)c1 do in these assays?
RXFP1 antag: -23; RXFP1 ag: 0%

How did COc1ccccc1NC(=O)CSc1nc2ccccc2c(=O)n1C do in these assays?
RXFP1 antag: -22; RXFP1 ag: -1%; gsp ag: -24%; gsp antag: 35µM*; TSHR antagonist: -25

How did CC(C)CCN1CCN(Cc2cccn2-c2cccnc2)CC1CCO (stereo not drawn) do in these assays?
RXFP1 antag: 1; RXFP1 ag: -2%; gsp ag: -21%; gsp antag: 2%; TSHR antagonist: -4

Results for Cc1ccc(NC(=O)CN2C(=O)C(C)(C)c3cc(S(=O)(=O)N4CCCCC4)ccc32)c(Br)c1 ?
RXFP1 antag: -13; RXFP1 ag: -1%

What do the screens show for `COc1ccc(OCC(=O)NNc2c3ccccc3nc3ccccc23)cc1`?
RXFP1 antag: -38; RXFP1 ag: -1%; gsp ag: -10%; gsp antag: 32µM*; TSHR antagonist: -20

Results for CCOc1ccc(-n2c(SCC(=O)Nc3cc(C)on3)nc3c(c2=O)SCC3)cc1 ?
RXFP1 antag: -1; RXFP1 ag: -1%; gsp ag: 3%; gsp antag: 4%; TSHR antagonist: -85*

Results for O=C1c2[nH]nc(-c3ccccc3O)c2C(c2cccc(O)c2)N1Cc1ccncc1 (stereo not drawn) ?
RXFP1 antag: -11; RXFP1 ag: 1%

How did COc1ccc2c(C(=S)N(C)CC(=O)O)cccc2c1C(F)(F)F do in these assays?
RXFP1 antag: -3

What do the screens show for `COC(=O)c1sccc1NC(=O)CN(C)NS(=O)(=O)c1ccc(F)cc1`?
RXFP1 antag: 20; RXFP1 ag: 2%; gsp ag: -1%; gsp antag: 50µM*; TSHR antagonist: 21

What do the screens show for `CCC(C)NC(=O)CSc1c2c(nc3ccccc13)CCCC2` (stereo not drawn)?
RXFP1 antag: -7; RXFP1 ag: 9%; gsp ag: 13µM*; gsp antag: 3%; TSHR antagonist: 9
